Screens deposited in PubChem BioAssay by several laboratories.
CHT allo act: allosteric activators of human choline transporter CHT; Q9GZV3; 310,000 compounds, 0.49% hits; B-score at 10 µM; CHT-expressing cells, membrane potential dye, choline EC20; stronger effect = higher value; LV-AA mutant CHT in HEK293 cells;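 active = initial fluorescence not abnormally high and integrated response B-score, plate-corrected, over 3 SD above library mean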
Target sequence (Q9GZV3 whole entry, looked up): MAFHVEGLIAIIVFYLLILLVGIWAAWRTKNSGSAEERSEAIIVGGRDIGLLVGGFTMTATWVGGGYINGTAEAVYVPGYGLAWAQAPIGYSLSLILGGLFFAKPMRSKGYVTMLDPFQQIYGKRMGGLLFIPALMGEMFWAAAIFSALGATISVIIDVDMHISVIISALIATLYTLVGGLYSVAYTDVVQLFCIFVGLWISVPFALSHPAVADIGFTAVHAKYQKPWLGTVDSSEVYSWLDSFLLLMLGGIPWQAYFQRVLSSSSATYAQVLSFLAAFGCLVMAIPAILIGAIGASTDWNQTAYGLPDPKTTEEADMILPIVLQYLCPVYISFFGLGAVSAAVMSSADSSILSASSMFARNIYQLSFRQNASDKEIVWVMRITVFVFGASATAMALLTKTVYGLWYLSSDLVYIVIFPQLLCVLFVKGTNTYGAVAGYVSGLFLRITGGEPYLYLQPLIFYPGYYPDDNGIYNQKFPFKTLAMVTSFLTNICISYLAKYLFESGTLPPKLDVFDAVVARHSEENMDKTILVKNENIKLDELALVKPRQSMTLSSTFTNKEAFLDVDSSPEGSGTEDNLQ
MEKK2wt PB1 HTS: raises or lowers MEK5 binding to wildtype human MEKK2 PB1 domain. Q9Y2U5. bead flow cytometry, Alexa488-MEK5 binding to MEKK2 WT; actives lie on both sides. binding response (% of control), % at 10 µM. 290,000 compounds, 1.1% hits; in the data active = binding response below about 67% or above about 130%
CHT inh: inhibits the human high affinity choline transporter | 310,000 compounds, 0.86% hits | CHT-expressing cells, membrane potential dye, choline response; stronger effect = lower value | AID 488975 | B-score at 10 µM;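 active = B-score over 3 SD under the library average, and starting fluorescence ratio not unusually high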;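 note: choline stimulus applied at its EC90 after an EC20 pre-addition; B-score computed on integrated fluorescence ratio after choline addition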
Mot1-301 SUMO: SUMOylation pathway inhibition by Mot1-301 growth rescue | S. cerevisiae Mot1-301 growth rescue, ATP luminescence, 38.5C; percent above DMSO median, 100 means doubled | 320,000 compounds, 1% hits | growth rescue, % at 18.8 µM;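 active = every valid replicate shows activation above 250% relative to neutral control wells; inactive = the rest, any valid replicate at or below 250%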;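 note: OY570 slx delta 5 strain wells were the positive control but not used for scaling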
MEKK3 PB1 HTS: modulators (inhibitors or enhancers) of MEK5 binding to human MEKK3 PB1 domain; binding response (% of control), % at 10 µM; Q99759; bead-based flow cytometry, Alexa488-MEK5 binding to MEKK3; actives lie on both sides; 0 = blocked by unlabeled MEK5, 100 = vehicle; 290,000 compounds, 1.4% hits;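 active = binding response more than 3 SD above or below the average of its plate-row segment, actives on both sides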;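 note: Alexa488 bead fluorescence after subtracting the streptavidin-only scavenger bead signal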
MEKK2mut PB1 HTS: signal of MEK5 binding to mutant human MEKK2 PB1 domain | bead flow cytometry, Alexa488-MEK5 binding to MEKK2 mutant | percent response, % at 10 µM | 290,000 compounds, 0.35% hits | AID 1530; in the data active = percent response above about 24%, passing the limit was not always enough
MEKK2wt confirm: raises or lowers MEK5 binding to wildtype human MEKK2, retest. shares compounds with MEKK3 PB1 HTS. bead flow cytometry, Alexa488-MEK5 binding to MEKK2 WT; actives lie on both sides. binding response (% of control), % at 10 µM. 5,900 compounds, 2.4% hits. AID 1892; in the data active = binding response below about 16% or above about 210%; inactive = in between
MEKK2mut-MEK5: signal of MEK5 binding to mutant human MEKK2, retest; percent response, % at 10 µM; 5,900 compounds, 2% hits; bead flow cytometry, Alexa488-MEK5 binding to MEKK2 mutant; shares compounds with MEKK3 PB1 HTS; in the data active = percent response mostly above about 71%, no sharp cut-off; inactive = mostly below about 38%;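 note: higher means compound restores mutant binding toward wildtype level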
MEKK3-MEK5 inh: confirmation of inhibitors of MEK5 binding to human MEKK3 | shares compounds with MEKK3 PB1 HTS | bead flow cytometry, Alexa488-MEK5 binding to MEKK3; stronger effect = lower value | binding response (% of control), % at 10 µM | 5,900 compounds, 1.8% hits | AID 1894;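 active = binding response below 72% of control, or above a set upper limit, though filed actives all read lower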;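 note: 100% = DMSO only wells and 0% = binding blocked by excess unlabeled MEK5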
Numbers without * were called inactive; i = inactive; nt = not tested or not shown; ! = not confirmed by another sample; [ ] = remark or other dose. A selection: hits, their analogues and other compounds. The true share with any hit is near 4.1%.

SMILES	CHT allo act	MEKK2wt PB1 HTS	CHT inh	Mot1-301 SUMO	MEKK3 PB1 HTS	MEKK2mut PB1 HTS	MEKK2wt confirm	MEKK2mut-MEK5	MEKK3-MEK5 inh
CC1(C)CC(C#N)(N2CCOCC2)CCO1 (centres undefined)	i	102.0	i	53.8	103.0	1.0	nt	nt	nt
CN1CCN(CCCN2c3ccccc3Sc3ccc(Cl)cc32)CC1	i	188.0*!	i	5.9	107.0	23.0	157.0	24.0	109.0
CCOC(=O)c1cc(-c2ccccc2)sc1NC(=O)CCN1C(=O)c2ccccc2C1=O	i	32.0*[inhibitor]	i	3.5	97.0	1.0	99.0	-6.0	98.0
N#CCCN1CCN(S(=O)(=O)c2ccc(C3CCCCC3)cc2)CC1	nt	nt	nt	-10.4	nt	nt	nt	nt	nt
COC(=O)CS(=O)(=O)c1cccc2cccnc12	i	4.0*[inhibitor]	i	69.6	3.0*[inhibitor]	-60.0	90.0	-7.0	92.0
N#Cc1cccc(NC(=O)Cn2c3[n+](c4ccc(C(F)(F)F)cc42)CCCCC3)c1	i	117.0	i	3.4	69.0*[inhibitor]	0.0	111.0	6.0	98.0
CN1C(=CC=C2C=C(I)C(=O)C(I)=C2)C(C)(C)c2ccccc21	nt	-1.0*[inhibitor]	nt	nt	40.0*[inhibitor]	-38.0	22.0	-25.0	68.0*
CN(C)C(=O)N1CCC(C(=O)NCc2ccc3c(c2)OCO3)CC1	i	93.0	i	10.2	89.0	-5.0	nt	nt	nt
CCOC(=O)c1nc2ccccc2s1	i	2.0*[inhibitor]	i	-18.5	2.0*[inhibitor]	-69.0	102.0	1.0	103.0
O=C1CCC(C(=O)OCC(=O)N2N=C3/C(=C/c4ccccc4)CCCC3C2c2ccccc2)N1 (centres undefined)	i	93.0	i	4.3	97.0	-2.0	nt	nt	nt
CN(C)c1ccc([N+](=O)[O-])cc1C(=O)O	i	108.0	i	6.2	129.0*	0.0	100.0	-3.0	99.0
COCCN1C(=O)/C(=C/c2ccc(N3CCCC3)cc2C)SC1=S	i	20.0*[inhibitor]	i	i	59.0	-36.0	24.0	-33.0	56.0*
COc1ccc(C)cc1NC(=O)c1ccc(NS(=O)(=O)c2cccc3cccnc23)cc1	i	111.0	i	70.7	131.0*	26.0	97.0	-1.0	102.0
Cc1nnc(SCC(=O)Nc2nccs2)n(N)c1=O	i	81.0	i	-0.5	82.0	-16.0	nt	nt	nt
COc1ccc(CNCCC(c2ccc(OC(C)C)cc2)c2ccccc2OC)cc1 (centres undefined)	i	193.0*	i	-20.1	112.0	47.0*	181.0	41.0	111.0
CS(=O)(=O)N(CC(=O)N1CCCCCC1)c1cccc([N+](=O)[O-])c1	i	106.0	i	0.5	107.0	6.0	nt	nt	nt
Cc1ccc(C(=O)CSc2ncnc3sc4c(c23)CCCC4)cc1	i	-7.0*[inhibitor]	i	-15.9	0.0*[inhibitor]	-22.0	99.0	-3.0	99.0
Cc1cc(C)cc(NC(=O)C(OC(=O)c2cc[n+]([O-])cc2)c2ccccc2)c1 (centres undefined)	nt	nt	nt	15.9	nt	nt	nt	nt	nt
C=CCSc1nnc(NC(=O)CN2C(=O)NC3(CCCC3)C2=O)s1	i	99.0	i	2.4	94.0	-2.0	nt	nt	nt
CCC[C@@H](CN[C@@H](CNC)C(C)C)NCCCCc1ccccc1	i	119.0	i	0.9	104.0	-3.0	nt	nt	nt
CN1CCN(NC(=O)c2ccc(Cl)s2)CC1	i	95.0	i	27.3	98.0	-3.0	nt	nt	nt
Cc1csc2c(N3CCN(C(=O)c4ccc(C(C)(C)C)cc4)CC3)ncnc12	i	124.0	i	-1.3	131.0*	22.0	109.0	1.0	104.0
CCN1C(=O)C2C(C1=O)N1C(c3ccccc3)C3C(=O)N(CC)C(=O)C3N1C2c1ccccc1 (centres undefined)	i	113.0	i	-9.2	109.0	7.0	nt	nt	nt
N=c1c2c(-c3ccccc3)c(-c3ccccc3)n(Cc3ccco3)c2ncn1Cc1ccco1	i	152.0*	i	-17.2	112.0	41.0*	155.0	25.0	104.0
COc1ccccc1C(=O)C1CCCN(C(=O)c2cccnc2SC)C1 (centres undefined)	i	632.0*	i	-18.6	128.0*	541.0*	100.0	-1.0	99.0
SMILES	CHT allo act	MEKK2wt PB1 HTS	CHT inh	Mot1-301 SUMO	MEKK3 PB1 HTS	MEKK2mut PB1 HTS	MEKK2wt confirm	MEKK2mut-MEK5	MEKK3-MEK5 inh
Cc1ccc(NCC(=O)Nc2c(C)n(C)n(-c3ccccc3)c2=O)cc1S(=O)(=O)N(C)C	i	98.0	i	-0.6	100.0	1.0	nt	nt	nt
COc1ccc(C(=O)c2c3ccc(C(F)(F)F)cc3[n+]([O-])n2CCCC(N)=O)cc1	i	nt	i	369.1	nt	nt	nt	nt	nt
C=CCc1cccc(CNc2c(C)cc(C)cc2C)c1O	i	83.0	i	386.6*	70.0*[inhibitor]	-6.0	98.0	-8.0	97.0
Cc1ccc(C(=O)NCC(=O)N(C)CC(=O)Nc2ccccc2Br)s1	nt	nt	nt	-18.3	nt	nt	nt	nt	nt
CCCC1O[C@@H]2C[C@H]3[C@@H]4CCC5=CC(=O)C=C[C@]5(C)[C@H]4[C@@H](O)C[C@]3(C)[C@]2(C(=O)CO)O1 (some centres undefined)	i	103.0	i	-4.9	70.0*[inhibitor]	2.0	103.0	0.0	103.0
CC(CN1CCCCC1)C(=O)NNC(=O)C12CC3CC(CC(C3)C1)C2 (centres undefined)	i	101.0	i	0.2	107.0	-2.0	nt	nt	nt
CCN(CC)c1ccc(/C=N/NC(=O)c2nnn(-c3nonc3N)c2C(C)C)c(O)c1	i	1.0*[inhibitor]	i	-0.9	2.0*[inhibitor]	-20.0	105.0	-2.0	102.0
CCc1nnc(NC(=O)CSc2nnc(C)c(=O)n2N)s1	i	106.0	i	-1.1	101.0	8.0	nt	nt	nt
O=C(Nc1ccccc1)c1ccc2c(c1)OCCO2	i	100.0	i	-20.6	102.0	5.0	nt	nt	nt
O=C(NC12CC3CC(CC(C3)C1)C2)C1CC(=O)N(c2ccc(Br)cc2)C1 (centres undefined)	i	101.0	i	32.3	104.0	9.0	nt	nt	nt
CCC(=C(c1ccc(OC)cc1)c1ccc(OC)cc1)c1cn(CC(O)CN(CCO)CCO)c2ccccc12 (centres undefined)	i	149.0*	i	1.8	106.0	9.0	158.0	36.0	108.0
N#Cc1ccccc1NC(=O)c1ccccc1OCC(=O)Nc1ccc2c(c1)oc1ccccc12	i	88.0	i	-7.8	78.0*[inhibitor]	-11.0	91.0	-33.0	96.0
NC(=O)C1CCCN(C(=S)NCc2ccc3c(c2)OCO3)C1 (centres undefined)	i	107.0	i	3.9	118.0	-1.0	nt	nt	nt
O=S(=O)(Nc1nc2ccccc2nc1Cl)c1ccccc1C(F)(F)F	i	102.0	i	-10.9	100.0	1.0	nt	nt	nt
Cn1c(=O)c2ccccc2n(CC(=O)NCCC2=CCCCC2)c1=O	i	98.0	i	-10.0	99.0	-1.0	nt	nt	nt
